Bioassay records as filed in PubChem BioAssay.
Hits are enriched below; roughly 3.4% of the tested compounds scored in any of these assays.
MITF primary: inhibitors of human MITF | O75030 | AlphaScreen MITF homodimerization, bead proximity signal | inhibition, % at 2.6 µM | 650,000 compounds, 0.91% hits | AID 1259374; in the data active = inhibition above about 50%;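 also: 0% = vehicle wells with protein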
GPR151 ag: human GPR151 activation. PathHunter beta-arrestin GPR151 cells, luminescence. 650,000 compounds, 1% hits. activation, % at 11.2 µM. AID 1508602. Q8TDV0; in the data active = activation above about 4.9%;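 also: 0% = median of compound wells and 100% = cells with positive control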
FBW7 act: activators of human E3 ligase FBW7; AlphaScreen FBW7–phospho-cyclin E peptide binding, activator screen; normalized activity (activation), % at 26.1 µM; 650,000 compounds, 0.13% hits; AID 1259310; in the data active = normalized activity above about 1.9%;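 also: purified mutant Fbw7 with reduced substrate affinity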
TEAD-YAP block: TEAD-YAP interaction inhibition; HEK-TIYL cells, TEAD-Gal4/YAP UAS-luciferase luminescence; inhibition, % at 9.12 µM; 640,000 compounds, 1.4% hits; AID 1259422; in the data active = inhibition above about 32%;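 also: 0% = median of test compound wells and 100% = reference inhibitor wells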
GPR151 conf act: human GPR151 activation, confirmation screen; shares compounds with GPR151 ag; GPR151 PathHunter beta-arrestin cells, luminescence, 90 min; % of EA-reagent control over plate median; activation, % at 11.2 µM; 6,700 tested, under 10 active; AID 1508609;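 active = mean percent activation across replicates above the confirmation screen cutoff of 4.91%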
GPR119 ag: counter-screen for GPR151 activators: effect on human GPR119; activation, % at 11.2 µM; shares compounds with GPR151 ag; GPR119 PathHunter beta-arrestin cells, luminescence, 90 min; 0 = compound-well median, 100 = enzyme-acceptor control; AID 1508611; 6,700 compounds, 0.3% hits;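 active = mean percent activation in the counterscreen above 29.09%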;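 also: counterscreen on off-target GPR119 to flag nonselective hits from the GPR151 activator screen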
* marks the source's active call; other numbers are inactive results; x = not tested or not shown; ! = repeats disagree.

SMILES	MITF primary	GPR151 ag	FBW7 act	TEAD-YAP block	GPR151 conf act	GPR119 ag
CC(C)Oc1ccc(NC(=O)COc2cccc(Br)c2)cc1	-3	2	0	-7	x	x
Cc1ccc2sc(-c3ccc(NS(C)(=O)=O)cc3)nc2c1	13	-1	1	-20	x	x
O=C(CSc1cn(CC(=O)N2CCOCC2)c2ccccc12)NC1CCCC1	-12	5.4*	0	-2	0	3
O=C(Nc1c(F)cccc1F)N1CCn2cccc2C1c1ccccc1 (centres undefined)	2	11*	0	2	-1	-9
NC(=O)c1[nH]ncc1Nc1nccc(-c2ccccc2)n1	6	-1	0	-14	x	x
C=CCNC(=O)c1sc(=S)n(CCc2ccccc2)c1N	9	5.2*	0	-34	0	1
CC1(C)CC2(C)N(CC(=O)N2Nc2ccccc2)C(=S)N1 (centres undefined)	3	-1	0	-1	x	x
O=C(CSc1cn(Cc2ccc(Br)cc2)c2ccccc12)N1CCOCC1	-3	4	0	7	x	x
COc1ccc(C2=N/C(=C/c3cccc(OC)c3OC)C(=O)O2)cc1Br	8	5.0*	0	-2	-1	1
NC(C(=O)O)C(O)c1ccccc1 (centres undefined)	6	-1	0	9	x	x
COc1cccc(CNCC2CCCO2)c1OC (centres undefined)	4	1	0	0	x	x
COc1ccc(-c2nc3ccccc3s2)cc1NC(C)=O	7	4.9*	0	-42	0	-6
Cc1cc(C)c2cc(CN(Cc3cccnc3)C(=O)c3cnccn3)c(Cl)nc2c1	4	0	0	0	x	x
Cc1cccc(Cc2c(C)nc3c(C(=O)NCC4CCCO4)cnn3c2C)c1 (centres undefined)	-10	5.1*	0	-1	0	-1
COc1cc(C(=O)Nc2cc(C(=O)Nc3ccccc3SC)ccc2N2CC3CC(C2)c2cccc(=O)n2C3)cc(OC)c1OC (centres undefined)	12	1	0	-12	x	x
COc1ccc(-c2noc(CC(=O)Nc3cccc(C)n3)n2)cc1	4	5.5*	0	2	1	-8
Cc1ccc(/C=C2\C(=O)NC(=O)N(c3cccc(Br)c3)C2=O)cc1[N+](=O)[O-]	-4	5.1*	0	8	0	12
COc1cc(C(=O)NCc2ccc(C)cc2)cc(OC)c1OC	-3	1	0	-2	x	x
CCC1CCCCN1S(=O)(=O)c1ccc(C(=O)Nc2nccs2)cc1 (centres undefined)	-4	5.1*	0	-1	0	2
C=CCOc1ccccc1CN1CCC2(CC1)CC2C(=O)NCc1cccnc1 (centres undefined)	-1	0	0	4	x	x
O=S(=O)(c1cccc2ccccc12)N1CCN(c2ccc(F)cc2)CC1	0	19*	0	-5	0	-6
CC(=O)Nc1ccc(Nc2cc(C)nc(NCCCN3CCCC3=O)n2)cc1	8	5.6*	0	-5	-1	-8
COc1ccc(C(=O)N2CCN3C(=O)[C@H](Cc4ccc(Cl)cc4)NC(=O)[C@H]3C2)cc1	-14	-1	0	-2	x	x
CCOC(=O)CSc1ccc(C(=O)N2CCN(C(=O)OCC)CC2)cc1[N+](=O)[O-]	-4	0	0	2	x	x
COc1ccc(N2CCN(S(=O)(=O)c3ccc(F)c(C)c3)CC2)cc1	-4	2	0	-10	x	x
SMILES	MITF primary	GPR151 ag	FBW7 act	TEAD-YAP block	GPR151 conf act	GPR119 ag
O=c1cc(Cc2ccccc2)nc2c(-c3ccccc3)c[nH]n12	3	7.4*	0	16	1	5
O=C(Nc1nc2ccc3ccccc3c2s1)c1ccc(Br)cc1	-12	0	0	2	x	x
Cc1cc(F)ccc1NC(=O)CCNc1c(N2CCCC2)c(=O)c1=O	14	5.0*	0	-3	0	-13
CCc1ccc(CN2CCN(C(=O)c3ccccc3)CC2)cc1	24	0	0	-10	x	x
CO[C@H]1C[C@H](O[C@H]2[C@H](C)[C@@H](OC3O[C@H](C)C[C@H](N(C)C)[C@H]3OC(C)=O)[C@@H](C)C[C@]3(CO3)C(=O)[C@H](C)[C@@H](OC(C)=O)[C@@H](C)[C@@H](C)OC(=O)[C@@H]2C)O[C@@H](C)[C@@H]1OC(C)=O (some centres undefined)	11	6.3*!	0	-3	1	-8
O=c1oc2ccccc2cc1C1=NN(c2ccccc2)C(c2ccccc2)C1 (centres undefined)	2	2	0	1	x	x
O=C(Cc1cn(-c2ccc(Nc3ccccc3)nn2)c2ccccc12)NCc1nc2ccccc2[nH]1	-1	5.3*	0	-10	0	-6
